# Experimental data reported in paper PMC5540273 (PLoS ONE, 2017).
# What was measured:
# [1] = tested on: CSNK2A2
# [2] = tested on: DDR1
# [3] = tested on: CSNK2A1
# [4] = tested on: T1, ERK4
# T1 construct: gene MAPK4
# [5] = tested on: T2, DRAK1
# T2 construct: gene STK17A
# [6] = tested on: EGFR
# [7] = tested on: ERBB2
# [8] = tested on: ERBB4
# [9] = tested on: EPHB6
# [10] = tested on: EIF2AK1
# [11] = tested on: FGFR3
# [12] = tested on: DDR2
# [13] = tested on: T3, DMPK2
# T3 construct: gene CDC42BPG
# [14] = tested on: ERBB3
# [15] = tested on: T4, DLK
# T4 construct: gene MAP3K12
# [16] = tested on: DAPK3
# [17] = tested on: FLT1
# [18] = tested on: T5, ERK8
# T5 construct: gene MAPK15
# [19] = tested on: DMPK
# [20] = tested on: DAPK1
# 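Also: kd values determined as follow-up on hits from a single-replicate KINOMEscan panel screen.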
structure (smiles),measurement,setting,value
COc1cc2ncnc(Nc3ccc4nc(-c5ccccc5)[nH]c4c3)c2cc1OC.Cl [GW282450],Kd,[1],> 10 µM
COC(=O)c1c(-c2ccccc2)c2cc(C(=O)O)ccc2c(=O)n1Cc1ccccc1,Kd,[2],0.16 µM
Cc1cccc(-c2nc(Nc3ccc4[nH]ncc4c3)c3ccccc3n2)n1 [GW857175],Kd,[3],0.1 µM
same,Kd,[1],0.042 µM
O=C(Nc1n[nH]c2nc(-c3nccs3)c(Br)cc12)C1CCCC1 [SB-742609],Kd,[4],> 10 µM
COc1ccccc1CNC(=O)c1cc(C(=O)c2ccccc2C)c[nH]1 [GSK364507],Kd,[1],5.1 µM
C[C@@H]1CCCCN1c1cc(-c2ccc3c(N)n[nH]c3c2)nc(N)n1 [GSK2258759],Kd,[5],0.088 µM
Cl.O=C(Nc1cccc(-c2nn3ncccc3c2-c2ccnc(Nc3cccnc3)n2)c1)c1c(F)cccc1F [GSK312879],Kd,[2],0.14 µM
same,Kd,[6],0.038 µM
same,Kd,[7],0.029 µM
same,Kd,[8],0.064 µM
COc1cc(Nc2nccc(N3CCC(NC(=O)Nc4cc(C)ccc4C)C3)n2)cc(OC)c1OC (stereo not shown) [GSK1379762],Kd,[9],1.1 µM
Cn1cncc1-c1ccc2ncnc(Nc3ccc(OCc4ccccc4)cc3)c2c1 [GW320571],Kd,[6],0.049 µM
same,Kd,[10],> 10 µM
same,Kd,[7],0.041 µM
NC(=O)c1nnc2ccccc2c1N,Kd,[11],> 10 µM
Cc1ccc(NC(=O)Nc2cc(C(C)(C)C)nn2-c2ccccc2)cc1 [GSK1014915],Kd,[2],1.3 µM
same,Kd,[12],0.41 µM
CC(=O)Nc1nc2cnc(Nc3cc(NC(=O)c4cccc(CCC#N)c4)ccc3C)nc2s1,Kd,[2],> 10 µM
same,Kd,[12],> 10 µM
Nc1ncnc2[nH]c(-c3ccccc3)nc12 [AH5015],Kd,[1],1.1 µM
same,Kd,[10],> 10 µM
CS(=O)(=O)c1ccc(-c2nc3n(c2-c2ccncc2)CCC3)cc1 [SKF-105942],Kd,[4],> 10 µM
Cc1cccc(-c2nc(C)cc(Nc3ccncc3)n2)n1 [GSK257997],Kd,[13],0.56 µM
same,Kd,[4],> 10 µM
Cl.NC(=O)c1cccc(Nc2nccc(Nc3ccc(Oc4cccc(Cl)c4)c(Cl)c3)n2)c1 [GW659008],Kd,[6],0.12 µM
same,Kd,[14],0.26 µM
Cc1cc(-c2ccc3c(c2)CC[C@@H](N[C@@H](C)c2ccccc2)C3)cnc1N.Cl [GW412617],Kd,[15],0.28 µM
Cc1cc(N2Cc3ccccc3C2)nc(Nc2ccc(S(=O)(=O)N3CCOCC3)cc2)n1.Cl [GSK1669917],Kd,[16],> 10 µM
O=C(Nc1ccccc1)Nc1cccc(Oc2ccc3nccn3n2)c1,Kd,[2],0.024 µM
same,Kd,[17],0.091 µM
Fc1cc(Cl)ccc1Nc1ccnc2cc(-c3ccc(CN4CCCCC4)o3)ccc12 [GW560116],Kd,[1],> 10 µM
Clc1cc(Cl)cc(Nc2ccnc(Nc3cc(Cl)cc(Cl)c3)n2)c1 [GSK175726],Kd,[1],> 10 µM
O=C(Nc1n[nH]c2nc(-c3nccs3)c(Br)cc12)C1CC1 [SB-742251],Kd,[18],0.87 µM
Cn1ccc2ncnc(Oc3ccc(NC(=O)Nc4ccccc4)cc3)c21,Kd,[17],0.35 µM
Nc1nc(-c2nccs2)c(-c2ccnc3ccccc23)s1 [GW693542],Kd,[19],> 10 µM
COC(=O)c1c(-c2ccccc2)c2cc(OC)ccc2c(=O)n1Cc1ccccc1,Kd,[2],0.28 µM
Cc1ccc(NC(=O)Nc2cccc(Cl)c2)cc1-c1ccc(C(=O)Nc2ccncc2)cc1 [GSK1398468],Kd,[2],0.076 µM
COc1ccc2nc(-c3cccc(C)n3)nc(Nc3ccncc3)c2c1 [GSK204919],Kd,[13],0.51 µM
Cc1cccc(-c2nc(-c3ccc(S(C)(=O)=O)cc3)sc2-c2ccnc(NCCc3ccccc3)c2)c1,Kd,[2],0.23 µM
COc1ccc(CNC(=O)NC2CCN(c3ccnc(Nc4cc(OC)c(OC)c(OC)c4)n3)C2)cc1 (stereo not shown) [GSK1379748],Kd,[15],5.1 µM
same,Kd,[9],0.18 µM
Cc1ccccc1-n1cnc2c(N)ncnc21 [SKF-97510],Kd,[20],> 10 µM
